Data: PubChem BioAssay
Where “and” joins values, the source holds several entries; their conditions need not be identical. Equal values may be shown once. Inconclusive results are not listed. Calls of active or inactive are those of the source.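 Rule for the calls, unless noted: active = compound raises GLP1 secretion from the human gut endocrine cells, with no numeric limit stated; inactive = the rest.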

Assays:
[1] = Wnt pathway potentiators raising nuclear beta-catenin – imaging, WNT3A-conditioned medium, mouse C2C12, NPC library, primary screen (AID 1117326; in the data active = nuclear beta-catenin stimulation mostly above about 4.2%, no sharp cut-off; inactive = mostly below about 10%); conditions: stronger effect = higher value
[2] = stimulators of insulin release from INS-1E, primary screen, cell-based, 5 mM glucose, NPC library (AID 1117329;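 active = compound raises insulin release from rat beta cells at 5 mM glucose, no numeric limit stated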); conditions: rat INS-1E insulin secretion, at 10 µM, stronger effect = higher value
[3] = growth inhibition of GSK3B-pretreated HCT116 cells – cell-based, CellTiter-Glo, 0.2 to 20 µM (AID 1117336;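 active = compounds lowering colon cancer cell viability after pretreatment blocking the GSK3B kinase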); conditions: HCT116 viability after GSK3B inhibitor, at 20 µM, stronger effect = higher value
[4] = inhibition of endothelial tube formation, primary screen, imaging, VEGF stimulated, CD31 staining, tube area, NPC library (AID 1117340;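 active = compound that reduces growth-factor-driven endothelial tube area in a mixed cell culture, no cutoff stated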); conditions: VEGF-stimulated ADSC/ECFC co-culture, at 10 µM, stronger effect = higher value
[5] = GLP1 release stimulators, primary, NCI-H716, NPC library (AID 1117341); conditions: NCI-H716 cells, at 10 µM, stronger effect = higher value
[6] = HCT116 colon cancer cell growth inhibition, primary screen, CellTiter-Glo luminescence, NPC library (AID 1117342;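 active = compounds that lower survival of HCT116 colon cancer cells in the luminescence readout, no numeric limit stated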); conditions: at 20 µM (top of the series)
[7] = reduced SW480 viability measured with CellTiter-Glo, NPC library, primary (AID 1117343;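 active = compounds that lower viability of the colon cancer cells in the luminescence readout, with no numeric limit stated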); conditions: CellTiter-Glo luminescence; at 20 µM (top of the series) unless noted
[8] = NPC library primary testing for decreased DLD-1 cell viability via CellTiter-Glo (AID 1117346;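 active = compounds that lower survival of DLD-1 colon cancer cells in the luminescence readout, no cutoff given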); conditions: DLD-1 viability, CellTiter-Glo luminescence; at 20 µM (top of the series)
[9] = viability loss in pontine glioma line – cell-based, JHH-DIPG-1, MIPE4.0, CellTiter-Glo, qHTS, dose response (AID 1347062; cut-off not given, nearly all actives have AC50 up to about 27 µM;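 note: cells exposed to compound for two days before readout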); conditions: JHH-DIPG-1 viability, CellTiter-Glo ATP luminescence
[10] = viability loss in pontine glioma line – cell-based, SU-DIPG-IV, MIPE4.0, CellTiter-Glo, qHTS, dose response (AID 1347063; cut-off not given, nearly all actives have AC50 up to about 30 µM;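 note: compound exposure lasted 48 hours before the viability readout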); conditions: CellTiter-Glo ATP luminescence
[11] = system: Hepatitis C virus NS3 helicase; test: blockers of NS3h binding to ssDNA – biochemical, fluorescence polarization, LOPAC1280 library, primary screen (AID 687035; in the data active = inhibition above about 37%); conditions: Purified HCV NS3 helicase, Cy5-dT15 ssDNA binding fluorescence polarization; stronger effect = higher value; concentration not given here
[12] = compounds altering Cy5-DNA-NS3h complex signal – biochemical, LOPAC1280, artefact control for HCV NS3 helicase inhibitor project (AID 687037; call rule not given here); conditions: Cy5-DNA-NS3h complex fluorescence interference counterscreen
[13] = viability loss with induced miR-34 in A549 – imaging, A549 dox-inducible miR-34, nuclei and caspase counts, primary screen (AID 1347080;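 active = compounds whose cell count with miR-34 switched on is under 0.7 times the count with it off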); conditions: A549 miR-34 inducible, Hoechst nuclei count, 48 h
[14] = blockers of cellular phospholipid synthesis – cell-based, LOPAC library, screen 4, primary screen (AID 1347384; call rule not given here); conditions: animal cells, phospholipid biosynthesis inhibition screen; at 10 µM
[15] = MELAS cybrid and Rieske KO viability enhancers – cell-based, MELAS cybrids, Rieske KO mouse fibroblasts, CellTiter-Glo, primary screen (AID 1508586;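 active = mean z-score across replicates of 1.96 or higher in either the MELAS or the Rieske mutant cell line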;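 note: z relative to plate mean and SD of compound and empty wells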); conditions: low glucose
[16] = galactose survival enhancers in mitochondrial complex I cybrids – cell-based, galactose medium, ATP luminescence, primary screen (AID 1645843;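 active = z-score of at least 1.8 in each of two replicates, scored against plate mean and spread of sample wells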;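 note: positive z means more ATP and so rescue of galactose-driven cybrid death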); conditions: complex I mutant cybrid cells, 72 h, stronger effect = higher value
[17] = growth inhibition, single agents and combos, ICB984, cell-based, cisplatin or BGB combos, synergistic combos for chromothripsis tumors (AID 1671451; call rule not given here;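 note: cells exposed for 96 hours before readout; 0% = vehicle DMSO and 100% = killing by high DMSO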); conditions: ICB984 medulloblastoma cells, drug combinations, stronger effect = higher value
[18] = P. berghei load reduction in hepatocytes – cell-based, HepG2, luciferase luminescence, HepG2 viability, primary screen (AID 624349; in the data active = parasite load remaining mostly below about 12%, no sharp cut-off; inactive = mostly above about 10%;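 note: 100% = mean of DMSO negative control wells on the same plate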); conditions: P. berghei liver stage in HepG2, luciferase luminescence, concentration not given here; parasite load remaining: stronger effect = lower value; viability: measured here: HepG2 viability without parasites
[19] = target: NAD(+) hydrolase SARM1 (Homo sapiens) (UniProt Q6SZW1); test: blocking NAD cleavage by SARM1 SAM-TIR – cell lysate, NAD-Glo luminescence (AID 1508614;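 active = compound whose remaining NAD level is above about 45 nM, limit read from the data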;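 note: higher remaining NAD means stronger inhibition of SARM1 NADase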); conditions: SAM-TIR HEK293T lysate NADase, at 1 µM, stronger effect = higher value
NAD(+) hydrolase SARM1 (Homo sapiens), sequence (Q6SZW1 whole entry, looked up): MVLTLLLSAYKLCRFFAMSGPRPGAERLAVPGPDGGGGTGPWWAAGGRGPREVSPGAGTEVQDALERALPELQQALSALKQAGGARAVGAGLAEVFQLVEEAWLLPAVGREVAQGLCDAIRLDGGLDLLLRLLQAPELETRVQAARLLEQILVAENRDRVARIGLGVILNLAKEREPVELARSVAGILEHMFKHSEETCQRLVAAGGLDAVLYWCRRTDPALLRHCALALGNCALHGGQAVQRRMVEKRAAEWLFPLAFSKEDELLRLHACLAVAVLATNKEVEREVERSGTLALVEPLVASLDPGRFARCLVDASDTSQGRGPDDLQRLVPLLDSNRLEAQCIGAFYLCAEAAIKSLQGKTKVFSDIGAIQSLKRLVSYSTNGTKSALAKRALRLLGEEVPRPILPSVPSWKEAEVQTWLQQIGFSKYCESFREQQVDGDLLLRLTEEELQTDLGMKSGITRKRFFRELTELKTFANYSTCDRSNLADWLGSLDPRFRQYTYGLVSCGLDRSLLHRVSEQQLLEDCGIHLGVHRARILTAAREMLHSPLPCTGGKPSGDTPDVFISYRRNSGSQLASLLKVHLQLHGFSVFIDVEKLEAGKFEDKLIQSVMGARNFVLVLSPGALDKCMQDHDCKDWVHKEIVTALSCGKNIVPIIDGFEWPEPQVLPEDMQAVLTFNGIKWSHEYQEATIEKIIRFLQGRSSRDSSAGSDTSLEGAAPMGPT

[20] = stronger effect = lower value, cell number ratio, induced over uninduced
[21] = measured here: relative caspase fold change +Dox/-Dox
[22] = measured here: total cells with miR-34 induction, stronger effect = lower value
[23] = measured here: total cells without miR-34 induction
[24] = MELAS cybrid survival, CellTiter-Glo 48 h, stronger effect = higher value
[25] = Rieske KO mouse fibroblast survival, CellTiter-Glo 72 h

COc1cc(NCc2ccc3nc(N)nc(N)c3c2C)cc(OC)c1OC
nuclear beta-catenin stimulation ([1]; at 10 µM): 40.4% (active)
nuclear beta-catenin stimulation ([1]; stimulation, at 2 µM): 71.7%
insulin secretion stimulation [2]: 3.6% (inactive)
viability decrease [3]: 105% (active)
tube area decrease [4]: 60.1% (active)
GLP1 secretion stimulation [5]: 2.9% (inactive)
inhibition of viability [6]: 94.9% (active)
viability decrease (inhibition) [7]: 142% (active)
viability decrease (inhibition) [8]: 70.6% (active)
AC50 [9]: 18.7 µM (active)

O[C@@H](CNC[C@H](O)[C@H]1CCc2cc(F)ccc2O1)[C@@H]1CCc2cc(F)ccc2O1
nuclear beta-catenin stimulation ([1]; at 10 µM): 8.6% (inactive)
nuclear beta-catenin stimulation ([1]; stimulation, at 2 µM): -2.1%
insulin secretion stimulation [2]: 2.75% (inactive)
viability decrease [3]: 108% (active)
tube area decrease [4]: 60.9% (active)
GLP1 secretion stimulation [5]: 5.8% (inactive)
inhibition of viability [6]: 112% (active)
viability decrease (inhibition) [7]: 130% (active)
viability decrease (inhibition) [8]: 101% (active)
AC50 [10]: 20.9 µM (active)

CCOC(=O)Nc1ccc(NCc2ccc(F)cc2)nc1N
inhibition [11]: -3% (inactive)
fluorescence ratio (interference) [12]: 1 (inactive)
nuclear beta-catenin stimulation ([1]; at 10 µM): 0.2% (inactive)
nuclear beta-catenin stimulation ([1]; stimulation, at 2 µM): 2.4%
insulin secretion stimulation [2]: 1.9% (inactive)
viability decrease [3]: 5.6% (inactive)
tube area decrease [4]: -7.5% (inactive)
GLP1 secretion stimulation [5]: -1.1% (inactive)
inhibition of viability [6]: 18.8% (inactive)
viability decrease (inhibition) [7]: 1.7% (inactive)
viability decrease (inhibition) [8]: 8.6% (inactive)
outcome [10]: inactive
fold change [13, 20]: 1.05 (inactive) and 0.965 (inactive)
fold change [13, 21]: 0.797 and 0.68
cell count [13, 22]: 10200 and 8110
cell count [13, 23]: 9760 and 8410
outcome [14]: inactive
z-score [15, 24]: -0.196 (inactive)
z-score [15, 25]: -0.17
z-score [16]: 1.55 (inactive)
inhibition ([17]; BGB IC20 combo, at 0.005 µM): -2.86%
inhibition ([17]; BGB IC40 combo, at 0.005 µM): -6.26%
inhibition ([17]; BGB IC40 combo, at 0.05 µM): -38.3%
inhibition ([17]; at 0.5 µM): -14.8% (inactive)
inhibition ([17]; cisplatin combo, at 0.05 µM): -45.5%
inhibition ([17]; cisplatin combo, at 0.5 µM): -9.07%
inhibition ([17]; cisplatin combo, at 5 µM): -15.3%
inhibition ([17]; measured here: 5 uM single agent, at 5 µM): -2.67%

C[C@@H]1C[C@H]2[C@@H]3CCC4=CC(=O)C=C[C@]4(C)[C@@]3(Cl)[C@@H](O)C[C@]2(C)[C@@]1(OC(=O)c1ccco1)C(=O)CCl
parasite load remaining [18]: 101% (inactive) and 89.2% (inactive)
viability [18]: 90.7% and 72.5%
nuclear beta-catenin stimulation ([1]; at 10 µM): 23.1% (inactive)
nuclear beta-catenin stimulation ([1]; stimulation, at 2 µM): 2.8%
insulin secretion stimulation [2]: -0.7% (inactive)
viability decrease [3]: -43% (inactive)
tube area decrease [4]: 99.7% (active)
GLP1 secretion stimulation [5]: 3.9% (inactive)
inhibition of viability [6]: 67% (active)
viability decrease (inhibition) [7]: 119% (active)
viability decrease (inhibition) [8]: 95.5% (active)
AC50 [9]: 4.69 µM (active)
AC50 [10]: 13.2 µM (active)
fold change [13, 20]: 0.786 (inactive)
fold change [13, 21]: 1.68
cell count [13, 22]: 4000
cell count [13, 23]: 5090
z-score [15, 24]: -1.01 (inactive)
z-score [15, 25]: -0.104
remaining NAD [19]: 10 nM (inactive)

O=C(O)c1cccc(-c2noc(-c3ccccc3F)n2)c1
nuclear beta-catenin stimulation ([1]; at 10 µM): 2.5% (inactive)
nuclear beta-catenin stimulation ([1]; stimulation, at 2 µM): 4.8%
insulin secretion stimulation [2]: 0% (inactive)
viability decrease [3]: 8.8% (inactive)
tube area decrease [4]: -5.7% (inactive)
GLP1 secretion stimulation [5]: 2.2% (inactive)
inhibition of viability [6]: 15.5% (inactive)
viability decrease (inhibition) [7]: 2.3% (inactive)
viability decrease (inhibition) [8]: -11% (inactive)
outcome [10]: inactive
fold change [13, 20]: 0.927 (inactive)
fold change [13, 21]: 0.71
cell count [13, 22]: 10200
cell count [13, 23]: 11000
z-score [15, 24]: -0.357 (inactive)
z-score [15, 25]: 0.633
